According to PubChem BioAssay AID1159580 (chemical genetic matrix, 2015):
Several values for one entry are separate records, joined by “and”; a condition that tells them apart may be missing. Equal entries are not always repeated. Hit rate of the full screen: of about 5,500 compounds, about 2,000 (36%) were called active. Another 18% or so got no clear call; they are omitted. Cut-off read from the data, not from the text of the source: active = normalized growth mostly below about 0.91 (no sharp cut-off); inconclusive = no clear call, values can overlap the other calls; inactive = mostly above about 0.92. The list shows a part of the results.

Experiment: chemical genetic growth profiling, strain panel (AID 1159580);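 note: tested at 20 µM; growth read once vehicle control cultures reached saturation at 30 °C; 1 = growth at the plate median or of vehicle wells; lower values mean less growth of the strain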
Details: S. cerevisiae deletion strains, growth OD

Measured: normalized growth

CC(=O)OCC[C@H](C)CCC=C(C)C
inactive: locus YAL013W, strain DEP1, hits give low values 1 | locus YAL021C, strain ccr4, hits give low values 0.993 | locus YAL026C, strain drs2, hits give low values 0.993 | locus YAL030W, strain snc1, hits give low values 0.989 | locus YBL061C, strain skt5, hits give low values 0.992 | locus YBR009C, strain hhf1, hits give low values 1.06 | locus YBR021W, strain FUR4, hits give low values 0.991 | locus YBR023C, strain chs3, hits give low values 0.995 | locus YBR171W, strain sec66, hits give low values 0.983 | locus YBR229C, strain ROT2, hits give low values 1.01 | locus YBR231C, strain swc5, hits give low values 0.986 | locus YBR279W, strain paf1, hits give low values 0.997 | locus YCL011C, strain gbp2, hits give low values 1.01 | locus YCL016C, strain dcc1, hits give low values 0.994 | locus YCL029C, strain bik1, hits give low values 1.03 | locus YCL061C, strain MRC1, hits give low values 1 | locus YCL069W, strain vba3, hits give low values 0.989 | locus YCR088W, strain abp1, hits give low values 0.989 | locus YDL005C, strain med2, hits give low values 0.978 | locus YDL035C, strain GPR1, hits give low values 1.02 | locus YDL040C, strain nat1, hits give low values 0.993 | locus YDL074C, strain BRE1, hits give low values 1.05 | locus YDL101C, strain DUN1, hits give low values 1.01 | locus YDL185W, strain tfp1, hits give low values 1.02 | locus YDL192W, strain arf1, hits give low values 1.04 | locus YDR001C, strain nth1, hits give low values 0.998 | locus YDR069C, strain doa4, hits give low values 0.991 | locus YDR101C, strain arx1, hits give low values 1.03 | locus YDR137W, strain rgp1, hits give low values 0.974 | locus YDR150W, strain NUM1, hits give low values 1.01 | locus YDR159W, strain sac3, hits give low values 1.02 | locus YDR162C, strain NBP2, hits give low values 1.01 | locus YDR195W, strain ref2 0.949 | locus YDR297W, strain sur2, hits give low values 1.01 | locus YDR318W, strain mcm21, hits give low values 1.02 | locus YDR334W, strain swr1, hits give low values 0.998 | locus YDR335W, strain msn5, hits give low values 0.992 | locus YDR388W, hits give low values 1.02 | locus YDR392W, strain spt3, hits give low values 0.966 | locus YDR502C, strain sam2, hits give low values 1.01 | locus YEL003W, strain gim4, hits give low values 1 | locus YEL037C, strain rad23, hits give low values 0.995 | locus YEL061C, strain CIN8 (second series), hits give low values 1.03 | locus YEL061C, strain CIN8, hits give low values 1.01 | locus YER015W, strain faa2, hits give low values 0.993 | locus YER016W, strain bim1, hits give low values 0.962 | locus YER110C, hits give low values 1.03 | locus YER111C, strain swi4, hits give low values 0.992 | locus YER155C, strain BEM2 (second series), hits give low values 0.973 | locus YER155C, strain BEM2, hits give low values 0.988 | locus YER167W, strain BCK2, hits give low values 1.01 | locus YFR010W, strain ubp6, hits give low values 1.01 | locus YGL078C, strain dbp3, hits give low values 1.01 | locus YGL086W, strain mad1, hits give low values 1.01 | locus YGL167C, strain pmr1, hits give low values 0.99 | locus YGL173C, strain kem1, hits give low values 0.986 | locus YGL227W, strain vid30, hits give low values 0.987 | locus YGL240W, strain doc1, hits give low values 0.978 | locus YGL248W, strain PDE1, hits give low values 1.02 | locus YGL253W, strain hxk2, hits give low values 0.997 | locus YGR135W, strain pre9, hits give low values 1.06 | locus YGR252W, strain gcn5, hits give low values 1.06 | locus YHR013C, strain ard1, hits give low values 0.967 | locus YHR027C, strain rpn1, hits give low values 0.99 | locus YHR030C, strain SLT2, hits give low values 1 and 1.01 | locus YHR079C, strain IRE1 (second series), hits give low values 1.02 | locus YHR079C, strain IRE1, hits give low values 1.01 | locus YHR094C, strain hxt1, hits give low values 1.02 | locus YHR129C, strain ARP1, hits give low values 0.999 | locus YHR142W, strain chs7, hits give low values 0.988 | locus YHR200W, strain rpn10, hits give low values 1.03 | locus YIL066C, strain RNR3, hits give low values 1.01 | locus YIL073C, strain SPO22, hits give low values 1.1 | locus YIL125W, strain kgd1, hits give low values 1.01 | locus YIR030C, strain dcg1, hits give low values 1.02 | locus YJL092W, strain hpr5, hits give low values 0.999 | locus YJL095W, strain BCK1 (second series), hits give low values 0.99 | locus YJL095W, strain BCK1, hits give low values 1.02 | locus YJL115W, strain asf1, hits give low values 0.991 | locus YJL129C, strain trk1, hits give low values 0.968 | locus YJL134W, strain LCB3, hits give low values 1.01 | locus YJL154C, strain vps35, hits give low values 0.981 | locus YJL164C, strain tpk1, hits give low values 1.02 | locus YJL166W, strain qcr8, hits give low values 0.96 | locus YJL168C, strain set2, hits give low values 1.02 | locus YJL187C, strain SWE1 (second series), hits give low values 1.02 | locus YJL187C, strain SWE1, hits give low values 0.982
